In PubChem BioAssay (NCI):
About 79,000 compounds went through this panel and 15% of them were active in at least one assay; those are over-represented in the sample as a whole. Unmarked numbers belong to inactive results. The source made the active and inactive calls. Rule as the data show it: active = growth inhibition above about 70%; inactive = the rest.

How the values were obtained:
[1] = NCI Yeast Anticancer Drug Screen. Data for the rad50 strain (AID 155);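 also: 0% = growth of vehicle-only cultures of the same strain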; conditions: S. cerevisiae rad50 strain growth inhibition; at 50.0 µM; stronger effect = higher value
Summary of the method: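 Cells are treated with compound, grown, and their growth is then scored against vehicle-only cultures of the same repair-deficient yeast strain.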

[2] = NCI Yeast Anticancer Drug Screen. Data for the mec2-1 strain (AID 157); conditions: S. cerevisiae mec2-1 strain, at 50.0 µM, stronger effect = higher value
Summary of the method: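 Readout is yeast growth inhibition, normalised to vehicle-treated controls, in the mec2-1 strain exposed to compound.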

[3] = NCI Yeast Anticancer Drug Screen. Data for the sgs1 mgt1 strain (AID 161);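 also: 0% = growth of cultures given vehicle only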; conditions: S. cerevisiae sgs1 mgt1 strain, at 50.0 µM, stronger effect = higher value
Summary of the method: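 Percent growth inhibition was derived by comparing compound-exposed mutant yeast with vehicle-exposed cultures. The strain carries alterations in DNA damage repair.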

[4] = NCI Yeast Anticancer Drug Screen. Data for the cln2 rad14 strain (AID 165);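 also: 0% = growth equal to vehicle treated cultures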; conditions: S. cerevisiae cln2 rad14 strain, at 50.0 µM, stronger effect = higher value
Summary of the method: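 Relative to vehicle controls, growth inhibition of compound-treated cln2 rad14 yeast was recorded.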

[5] = NCI Yeast Anticancer Drug Screen. Data for the bub3 strain (AID 167); conditions: S. cerevisiae bub3 mutant strain, at 50.0 µM, stronger effect = higher value
Summary of the method: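 Part of a panel of yeast mutants defective in DNA damage repair or cell cycle regulation. Each strain is grown with compound, and inhibition is calculated relative to solvent-treated cultures.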

[6] = NCI Yeast Anticancer Drug Screen. Data for the mlh1 rad18 strain (AID 175); conditions: S. cerevisiae mlh1 rad18 strain growth inhibition; at 50.0 µM; stronger effect = higher value
Summary of the method: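 Test agents were incubated with a yeast strain of defined genotype (DNA damage repair defect). Inhibition of growth was derived by comparison with vehicle-exposed cultures.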

| SMILES | growth inhibition [1] [%] | growth inhibition [2] [%] | growth inhibition [3] | growth inhibition [4] [%] | growth inhibition [5] [%] | growth inhibition [6] [%] |
| --- | --- | --- | --- | --- | --- | --- |
| CCOC(=O)Nc1ccc(S(=O)(=O)c2ccc(Nc3ccnc4cc(Cl)ccc34)cc2)cc1 | 17.1 | 10.2 | 27.2% | -35.8 | 5.45 | 47.8 |
| CC(C)CCCC(C)C1CCC2C3CC=C4CC(C(=O)O)CCC4C3CCC12C (stereo unspecified) | 26.8 | 21.6 | 14.1% | 21.2 | -3.5 | 22.6 |
| OCC12OCC(O1)C(O)C(O)C2O (stereo unspecified) | -14.6 | 2.2 | 1.35% | -9.35 | -4.05 | -16.8 |
| COc1cccc(NC(=S)NCc2cccnc2)c1 | -13.4 | -24.9 | 9.1% | 9.25 | -13.2 | -5.3 |
| CC(C)([NH-])C[NH-].O=C(O)CCO.[Pt+2] | 27.8 | -8.8 | -2.8% | 17.6 | 8.65 | 14.2 |
| O=C(Nc1cc([N+](=O)[O-])ccc1F)Oc1ccc(OCc2ccccc2)cc1 | 11.9 | -1.5 | 9.9% | -47.2 | -2.55 | 18.2 |
| Cc1cc2c(cc1Cl)SC(NNc1ccc([N+](=O)[O-])cc1)=NS2(=O)=O | 34.6 | 2.4 | 4.6% | -7.85 | -19.6 | 26.9 |
| CCNc1nc(C)nc2c1cnn2-c1ccc(C)cc1 | 6.25 | -3.4 | 25.3% | -27.5 | -21.8 | 7.25 |
| NC(=O)NC(NC(=O)NC(NC(N)=O)c1ccco1)c1ccco1 (stereo unspecified) | 11.3 | 15.4 | 10.7% | 6.1 | 2.05 | 15.3 |
| COc1ccccc1NC(=O)c1nc2ccc([N+](=O)[O-])cc2nc1C | 21.4 | 19.1 | 1.65% | 15.4 | 33.9 | 20.4 |
| CCOC(=O)c1cc2c(ccc3cc(C(=O)OCC)[nH]c32)[nH]1 | 21.9 | 26.1 | 26.8% | 4.2 | 24.4 | -11.3 |
| NC(=O)C(NN=C1c2ccccc2-c2ccccc21)(c1ccccc1)c1ccccc1 | 41 | -0.2 | 28% | 42.8 | 0.05 | 18.7 |
| CCC(O)CNCc1ccnc2ccc(OC)cc12 (stereo unspecified) | 3.3 | 2.9 | 0.45% | -45.4 | -4.1 | -12.1 |
| CCOc1ccccc1N=Nc1c(C)nn(C(=S)SC)c1OCC | 22.5 | 18.4 | 26.4% | 30.2 | 14 | 39.2 |
| O=C1c2c(O)cccc2C(C(=O)CCCC(=O)C2c3cccc(O)c3C(=O)c3c(O)cccc32)c2cccc(O)c21 | -1.55 | 13.2 | 3.25% | 19.9 | -15.8 | -0.85 |
| COC(=O)c1ccc(Cn2ccc(=O)n(Cc3ccc(C(=O)OC)cc3)c2=O)cc1 | 63.2 | 23.8 | 74.6% (active) | 30.6 | 31.3 | 43.1 |
| OC1(CCC2OCCO2)c2ccccc2-c2ccccc21 | -3.9 | 7.05 | 7.85% | 25.4 | 15.8 | 2.85 |
| CSC1(C)CC2C(CC1N1CCOCC1)C2(C)C (stereo unspecified) | -28.4 | -33.9 | -41.6% | -14.2 | -33.4 | -26.2 |
| CC(C)NC(=O)CC(NCc1ccccc1)C(=O)O (stereo unspecified) | 5.85 | 6.8 | 21.1% | 9.5 | -6.8 | 10.2 |
| COc1cccc2c1C(=O)OC2c1cccc2ccccc12 (stereo unspecified) | 10.5 | -7.45 | 7.25% | 28.2 | 4.3 | 16 |
| O=C(Nc1ccccc1)O/N=C(/c1ccccc1)c1cccnc1 | 15.2 | -5.1 | 13.2% | -3.3 | 15.2 | 6.3 |

| SMILES | growth inhibition [1] [%] | growth inhibition [2] [%] | growth inhibition [3] | growth inhibition [4] [%] | growth inhibition [5] [%] | growth inhibition [6] [%] |
| --- | --- | --- | --- | --- | --- | --- |
| CCOC(=O)/C(N=Nc1ccc(O)cc1)=C(\C)O | -6.4 | 28.4 | 17.7% | 24.9 | -1.2 | -0.65 |
| N#Cc1ccc(N=NN2CCOC2)cc1 | 20.6 | 11.4 | -0.7% | 7.7 | 23 | 44.9 |
| COc1cnn(-c2ccccc2)c(=O)c1Cl | -1.4 | -7.35 | -1.85% | -3.7 | 0.8 | -13.9 |
| CC1=N/C(=C/c2ccccc2)C(=O)O1 | 7.6 | 0.75 | 11.6% | -26.7 | 12.5 | 10 |
| O=C1OC2C(Cl)C3CC1C2C3 (stereo unspecified) | -12.2 | -9.6 | -22.3% | -13.2 | 4.65 | -31.4 |
| CSc1cc(/C=C/c2ccccc2)ccc1N | 1 | 1.5 | -9.45% | -33.5 | 5.25 | 2 |
| CC(=O)OCCNc1ccccc1 | -5.05 | 0.2 | 10.2% | -5 | -2.75 | 20.3 |
| CC(C)=CCc1ccc2c(c1)CCCN2C | -44.4 | -22.1 | -17.4% | -47 | 20.9 | 1.15 |
| Cc1cccc(C)c1N1C(=O)C(=O)C(c2nc3ccccc3s2)C(=Nc2cccc3c(=O)[nH][nH]c(=O)c23)C1=O (stereo unspecified) | 30.5 | 13.9 | 17.6% | 23.2 | 0.95 | 23.7 |
| O=C1c2ccccc2C(O)(c2ccccc2)c2ccccc21 | 13.4 | 20.6 | 13.8% | -21.6 | 13.4 | 0.35 |
| N#Cc1c2c(n3c1[nH]c(=O)c1ccccc13)CCCC2 | 24.4 | 10 | 23.9% | 11.9 | -2.8 | 10.8 |
| COc1cc(CNc2nc3c(NC(C)=O)cc(C(F)(F)F)cc3nc2-c2ccccc2)cc(OC)c1OC | -16.1 | -15.8 | -32.3% | -4.35 | 10.8 | -10.3 |
| Nc1nc(SCC(=O)c2ccc(Br)cc2)c2[nH]cnc2n1 | 23.2 | 3.35 | -10.9% | 10.1 | 23.1 | 26.9 |
| CCN(CC)CCCn1c(-c2ccccc2)ccc1-c1ccccc1 | 10.1 | -6 | 8.1% | -16.4 | 21.4 | 18.4 |
| CCO[Si](CCCN)(OCC)OCC | -37.5 | -58.2 | -36.2% | 0.95 | -22.1 | -33.8 |
| Cc1ccc(C)c(NC(=O)CCC(=O)CC(=O)C(C)(C)C)c1 | -3.25 | 8.35 | 5.3% | 15.5 | -6.4 | 12.7 |
| COC(=O)C(=O)C(C(=O)C(=O)Nc1cccc([N+](=O)[O-])c1)c1nc2ccc(Cl)cc2[nH]c1=O (stereo unspecified) | 15 | -22.2 | 14.2% | -19.1 | -1.5 | 0.2 |
| C=CCc1ccc(C)c(C)c1O | 24.4 | 3.55 | 21.8% | 19.1 | 5.55 | 12.8 |
| COc1ccc(OC2OC(CO)C(OCc3ccccc3)C(OCc3ccccc3)C2OCc2ccccc2)cc1 (stereo unspecified) | 5.6 | -11.7 | -11.7% | 2.4 | -33.6 | -42.8 |
| O=C(O)C1C(CCl)=C1CCl | -15.8 | 20.7 | 2.35% | -11.3 | 4.7 | -2.9 |
